Data as given in PubChem BioAssay (EPA / NIEHS).
Values joined by “and” are separate entries in the source; they are usually repeats but may differ in a detail not shown here. Identical values can stand only once. Inconclusive results are not listed. The source holds several records for some structures; these can differ, active in one and inactive in another. Active and inactive are the calls of the source. Rule for the calls, unless noted: active = hit-call score of the fitted dose curve at least 0.9, where 1 is the maximum; inconclusive = response in the unintended direction; inactive = score below 0.9.

molecular target: Glutamate receptor ionotropic, kainate 1 (Rattus norvegicus) (UniProt P22756); test: NVS_IC_rKAR: NovaScreen (NVS) Ion Channel Assay for rat Kainic Acid Receptors (KAR) (AID 2283334; active = hit-call score of the fitted dose curve at least 0.9, where 1 is the maximum; inactive = score below 0.9)
Sequence (P22756 whole entry, looked up): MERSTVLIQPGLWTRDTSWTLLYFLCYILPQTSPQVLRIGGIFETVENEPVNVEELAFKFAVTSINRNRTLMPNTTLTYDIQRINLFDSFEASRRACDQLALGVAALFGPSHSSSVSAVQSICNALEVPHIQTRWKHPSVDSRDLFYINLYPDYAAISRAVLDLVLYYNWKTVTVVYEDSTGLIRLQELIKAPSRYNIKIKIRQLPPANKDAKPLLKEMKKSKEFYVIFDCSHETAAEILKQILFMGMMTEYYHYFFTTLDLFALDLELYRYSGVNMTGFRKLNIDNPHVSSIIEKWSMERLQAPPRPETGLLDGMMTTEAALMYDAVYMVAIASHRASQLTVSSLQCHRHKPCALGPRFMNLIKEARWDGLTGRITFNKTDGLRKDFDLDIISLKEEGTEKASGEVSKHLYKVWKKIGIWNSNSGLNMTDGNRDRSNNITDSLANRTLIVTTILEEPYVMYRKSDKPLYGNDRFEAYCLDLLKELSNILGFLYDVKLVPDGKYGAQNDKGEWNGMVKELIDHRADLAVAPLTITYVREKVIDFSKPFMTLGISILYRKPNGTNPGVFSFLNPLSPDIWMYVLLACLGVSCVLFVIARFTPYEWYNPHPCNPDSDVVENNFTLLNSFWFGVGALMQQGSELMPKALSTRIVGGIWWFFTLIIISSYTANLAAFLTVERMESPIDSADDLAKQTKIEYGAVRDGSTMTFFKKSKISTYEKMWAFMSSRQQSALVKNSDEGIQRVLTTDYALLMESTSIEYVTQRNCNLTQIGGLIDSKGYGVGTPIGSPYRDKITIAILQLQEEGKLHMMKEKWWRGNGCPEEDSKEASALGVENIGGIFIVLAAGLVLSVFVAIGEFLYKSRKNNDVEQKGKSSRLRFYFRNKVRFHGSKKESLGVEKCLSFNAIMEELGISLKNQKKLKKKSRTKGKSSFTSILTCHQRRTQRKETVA
In short: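 Rat forebrain membrane preparation incubated 1 h with radioligand and test chemical; bound signal read by filtration and scintillation. Single-concentration screen at 25 uM, then concentration series to 50 uM maximum.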

| Compound | outcome |
| --- | --- |
| OCCC(F)(F)C(F)(F)C(F)(F)C(F)(F)C(F)(F)C(F)(F)C(F)(F)C(F)(F)F | inactive |
| NC(=O)N1C(=O)C(C(=O)c2cc(Cl)cs2)c2cc(F)c(Cl)cc21 (stereo not given) | inactive |
| CC[C@H](C)[C@@H](C(=O)O)n1sc2ccccc2c1=O | inactive |
| COC(=O)CCCCC(=O)OC | inactive |

molecular target: rat Peripheral-type Benzodiazepine Receptor (PBR), Tspo (gene 24230) (UniProt P16257); test: NVS_MP_rPBR: NovaScreen (NVS) Membrane Protein Assay for rat Peripheral-type Benzodiazepine Receptor (PBR) (AID 2283335)
Sequence (P16257 whole entry, looked up): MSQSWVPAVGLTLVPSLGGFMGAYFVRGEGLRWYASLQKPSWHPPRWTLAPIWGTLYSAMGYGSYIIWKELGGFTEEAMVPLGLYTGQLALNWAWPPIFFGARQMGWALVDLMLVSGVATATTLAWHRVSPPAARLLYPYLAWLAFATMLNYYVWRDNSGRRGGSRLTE
In short: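 Single-concentration duplicate screening at 25 uM preceded concentration-series retesting of actives. Binding of a specific radioligand to rat kidney membrane PBR was read by filtration radiodetection after 1 h, with plate-wise positive and negative controls.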

| Compound | outcome | AC50 |
| --- | --- | --- |
| CC1=C(/C=C/C(C)=C/C=C/C(C)=C/C(=O)O)C(C)(C)CCC1 | inactive |  |
| O=C(OCCOCCOC(=O)c1ccccc1)c1ccccc1 | inactive |  |
| CC[C@H](c1ccc(O)cc1)[C@@H](CC)c1ccc(O)cc1 |  | 822 nM (active) and 258 nM (active) |
| O=c1c(-c2ccc(O)cc2)coc2cc(O)ccc12 |  | 14 µM (active) |
| CCCCCCCCCCCCc1ccccc1S(=O)(=O)O |  | 6.37 µM (active) |
| CCN(CC)CCNc1ccc(CNC=O)c2sc3ccc(OC)cc3c(=O)c12 |  | 6.96 µM (active) |
| NC(=O)N1C(=O)C(C(=O)c2cc(Cl)cs2)c2cc(F)c(Cl)cc21 (stereo not given) |  | 25 µM (active) |
| Cc1oc(-c2ccccc2)nc1CCOc1ccc(C[C@H](Nc2ccccc2C(=O)c2ccccc2)C(=O)O)cc1 |  | 4.35 µM (active) |
| CCCOc1sc(C(=O)N2CCC(c3cc(CN)ccc3F)CC2)c(C)c1Br | inactive |  |
| CCC(=C(c1ccc(O)cc1)c1ccc(OCCN(C)C)cc1)c1ccccc1 | inactive | 4.37 µM (active) and 3.09 µM (active) |
